# PAFAH1B2 inh: inhibitors of human PAFAH1B2; P68402; 1.2% of 340,000 active; recombinant PAFAH1B2, FP-rhodamine activity probe, fluorescence polarization; inhibition, % at 3.39 µM;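 active = inhibition above the mean of all tested compounds plus 3 SD, cut at about 24% in these data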;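 also: 0% = enzyme with DMSO and 100% = wells lacking PAFAH1B2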
# Target sequence (P68402 whole entry, looked up): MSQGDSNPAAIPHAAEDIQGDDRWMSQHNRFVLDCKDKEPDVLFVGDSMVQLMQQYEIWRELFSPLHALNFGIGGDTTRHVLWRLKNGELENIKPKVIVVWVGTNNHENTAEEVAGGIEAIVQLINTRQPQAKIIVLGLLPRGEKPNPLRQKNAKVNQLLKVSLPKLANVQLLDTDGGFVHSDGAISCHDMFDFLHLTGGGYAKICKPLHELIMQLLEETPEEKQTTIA
# pPAFAH FP inh: pPAFAH (human) enzyme inhibition; AID 463082; 1.5% of 330,000 active; inhibition, % at 3.39 µM; recombinant pPAFAH, FP-rhodamine probe fluorescence polarization;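 active = inhibition above the mean inhibition across the screen plus 3 SD, cut at about 25% in these data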;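 also: inhibitors block binding of the rhodamine activity-based probe so polarization drops; 0% = enzyme with DMSO and 100% = wells lacking pPAFAH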
# PME-1 inh: PME-1 (human) inhibition; 0.53% of 320,000 active; inhibition, % at 5.9 µM; recombinant PME-1, FP-Rh probe fluorescence polarization; Q9Y570;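 active = inhibition above the campaign mean of all compounds plus 3 SD, cut at about 26% in these data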;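 also: competitive labeling of PME-1 active site by serine hydrolase directed probe; 0% = PME-1 with DMSO and 100% = wells lacking PME-1 enzyme; inhibitors block probe labeling so polarization falls and inhibition rises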
# Target sequence (Q9Y570 whole entry, looked up): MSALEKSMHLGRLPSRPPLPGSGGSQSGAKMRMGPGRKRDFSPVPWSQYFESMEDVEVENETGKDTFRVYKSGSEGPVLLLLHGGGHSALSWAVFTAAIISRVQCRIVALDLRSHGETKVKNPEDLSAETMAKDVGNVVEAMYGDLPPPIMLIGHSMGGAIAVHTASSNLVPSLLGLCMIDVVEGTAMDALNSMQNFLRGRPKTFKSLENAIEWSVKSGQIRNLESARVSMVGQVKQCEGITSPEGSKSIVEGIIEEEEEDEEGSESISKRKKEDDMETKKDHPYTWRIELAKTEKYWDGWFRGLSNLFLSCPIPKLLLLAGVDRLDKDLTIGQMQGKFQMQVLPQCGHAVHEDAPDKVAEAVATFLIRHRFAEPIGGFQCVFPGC
# Fam108B inh: counter-screen for RBBP9 inhibitors: inhibitors of mouse Fam108B; 0.33% of 300,000 active; recombinant Fam108B, FP-Rh probe fluorescence polarization; inhibition, % at 9.51 µM;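 active = inhibition above the screen mean inhibition plus 3 SD, computed separately per campaign, cut at about 18% in these data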;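 also: inhibitors lower polarization as less probe binds the enzyme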
# PAFAH1B3 FP inh: blocks human PAF acetylhydrolase 1B catalytic subunit 3; 0.28% of 340,000 active; AID 492972; recombinant PAFAH1B3, FP-rhodamine probe, fluorescence polarization; inhibition, % at 3.39 µM; Q15102;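 active = inhibition above the screen-wide average of all tested compounds plus 3 SD, cut at about 25% in these data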;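 also: 0% = enzyme with DMSO only and 100% = wells lacking PAFAH1B3 protein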
# PAFAH2 inh: PAFAH2 (human) inhibition | inhibition, % at 3.39 µM | Q99487 | recombinant PAFAH2, FP-rhodamine activity probe, fluorescence polarization | 0.99% of 340,000 active | AID 492956;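 active = inhibition above the mean over all tested compounds plus 3 SD, cut at about 30% in these data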;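 also: inhibitors block probe labeling of enzyme so polarization drops; 0% = enzyme with DMSO and 100% = wells lacking PAFAH2 protein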
# PAFAH2 FP conf: confirmation of human PAFAH2 inhibitors | shares compounds with PAFAH2 inh | recombinant PAFAH2, FP-rhodamine activity probe, fluorescence polarization | inhibition, % at 3.39 µM | 65% of 2,300 active | AID 493030;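 active = mean inhibition over three repeats above a set limit taken from the earlier primary screen, cut at about 30% in these data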;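 also: inhibitor blocks binding of rhodamine activity probe so polarization falls; 0% = enzyme with DMSO and 100% = wells lacking PAFAH2 protein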
# * marks the source's active call; other numbers are inactive results; x = no result given. Rows were chosen to be rich in hits. Some 2.9% of all compounds tested hit in one or more screens of this group.
SMILES,PAFAH1B2 inh,pPAFAH FP inh,PME-1 inh,Fam108B inh,PAFAH1B3 FP inh,PAFAH2 inh,PAFAH2 FP conf
C/C=C/C(=O)OCC(=O)Nc1ccc(SC(F)F)cc1,3,-1,-6,-9,1,56*,48*
CC(C)(C)C(=O)OC/C(N)=N/OC(=O)c1ccccc1,4,7,-4,-2,12,44*,71*
O=C(/C=C/c1ccc([N+](=O)[O-])cc1)c1ccco1,3,4,3,1,2,-5,x
CN(C)S(=O)(=O)c1cccc(C(=O)OCC(=O)Nc2sccc2C(N)=O)c1,2,1,6,-1,15,12,x
COC(=O)CNC(=O)C1CCC(CNS(=O)(=O)c2cccc3nsnc23)CC1 (stereo not given),0,2,5,3,8,3,x
OC1CCN(c2ncnc3c2nnn3Cc2c(F)cccc2Cl)CC1,1,-5,-2,-5,9,5,x
Cc1cc(C)cc(C(=O)OCC(=O)Nc2cccc(S(=O)(=O)NC3=NCCCCC3)c2)c1,2,7,-8,-1,-5,12,x
Cc1ccc(N2CC(C(=O)Nc3c4c(nn3C(C)(C)C)CS(=O)(=O)C4)CC2=O)cc1C (stereo not given),-3,5,4,-1,-3,158*,0
N#Cc1c(-c2ccccc2Cl)noc1/C=C/Nc1ccc(C(=O)O)cc1,6,5,4,6,11,19,x
COc1ccc(NC(=O)CCNC(=O)c2ccccc2)cc1S(N)(=O)=O,2,-2,1,-2,-5,-2,x
O=S1(=O)CCN(Cc2cccc(C(F)(F)F)c2)CC1,4,1,0,1,7,-6,x
CC1CCN(C(=O)COC(=O)c2ccc3c(c2)OCO3)CC1,-5,0,-9,1,6,39*,19
O=C1C=C(Nc2ccc(O)cc2)C(=O)c2ccccc21,2,9,14,8,6,3,x
O=c1oc(-c2ccc(F)cc2)nc2ccsc12,-2,-1,-9,-3,7,48*,34*
Cc1ccc(NC2c3ncccc3C(=O)N2Cc2cccs2)cc1C (stereo not given),0,-2,1,5,1,69*,-8
CCN(CC)c1ccc(C(=O)OCC(=O)Nc2ncccn2)cc1,6,24,x,x,9,77*,70*
COc1cc(/C=C/C(=O)OCC(=O)Nc2cc(S(=O)(=O)N3CCOCC3)ccc2Cl)cc(OC)c1OC,2,0,x,x,2,18,x
COc1ccc(C(=O)COC(=O)CCCN=C2NS(=O)(=O)c3ccccc32)c(OC)c1,-3,-8,4,-3,0,3,x
CC(=O)NCc1ccc(-c2nc3ccccc3s2)cc1,0,6,1,-2,3,4,x
CN(C)c1cccc(C(=O)OCC(=O)NC2CCCC2)c1,5,23,0,-1,7,77*,78*
Nc1ccc(C(=O)OCC(=O)Nc2ccc3c(c2)OCO3)cc1[N+](=O)[O-],8,5,13,3,9,65*,49*
O=C(COC(=O)/C=C/c1ccc(OC(F)F)cc1)NC1CCCC1,0,20,-1,x,7,70*,74*
COc1cc(/C=N/NC(=O)C(=O)NCc2cccnc2)ccc1O,-3,7,-1,-6,-1,-1,x
O=C(O)c1ccc(N=c2oc3cc(O)ccc3cc2C(=O)NCc2ccccc2)cc1,9,7,-11,7,16,54*,40*
O=C(COC(=O)c1ccccc1SCC(=O)N1CCCC1)Nc1ccccc1,1,1,-1,1,4,88*,80*
SMILES,PAFAH1B2 inh,pPAFAH FP inh,PME-1 inh,Fam108B inh,PAFAH1B3 FP inh,PAFAH2 inh,PAFAH2 FP conf
O=C(COC(=O)c1ccccc1O)Nc1ncc(Cl)cc1Cl,6,13,2,6,0,33*,20
Cc1cc(C)cc(NS(=O)(=O)c2cc3[nH]c(=O)c(=O)[nH]c3cc2C)c1,5,-3,1,-5,0,-1,x
CN(C)/C=C/C(=O)c1cccc([N+](=O)[O-])c1,x,10,-2,-3,x,x,x
O=C(c1cc(-c2ccccc2Cl)on1)N1CCCC1,2,0,-5,-4,5,36*,35*
CCOc1ccc(C(=O)CN2CCN(S(=O)(=O)c3ccc(Cl)cc3)CC2)cc1,15,-1,5,0,6,-3,x
O=C(CSc1cccc[n+]1[O-])C12CC3CC(CC(C3)C1)C2,6,7,0,-5,4,48*,46*
CC(NC(=O)COC(=O)c1ccccc1F)C1CC2CCC1C2 (stereo not given),19,5,x,x,11,76*,63*
COCCN1Cc2cccc(C(=O)Nc3cccc(-c4nc5ccccc5[nH]4)c3)c2C1=O,-14,-32,-48,-30,-11,-36,x
N=C1C(c2nc(-c3ccc(Cl)cc3)cs2)=C(O)CN1CCCN1CCOCC1,3,20,4,6,5,30*,30*
COc1ccc(C2OC(=O)c3ccccc3S2)cc1 (stereo not given),3,4,-1,4,5,86*,78*
NC(=O)c1nsc(C(=O)N(CC(=O)NCc2ccco2)c2ccccc2F)c1N,3,-4,2,-1,20,1,x
COc1ccc(C(=S)N2CCCC2)cc1C,-1,3,3,-3,2,-1,x
O=C(COC(=O)c1ccc(OC(F)F)cc1)Nc1cccc(S(=O)(=O)NC2=NCCC2)c1,-1,1,5,x,10,31*,19
CCOC(=O)CN1C(=O)S/C(=C/c2ccc(OCc3ccc(C(=O)O)cc3)cc2)C1=O,-1,-1,2,-1,6,-3,x
O=C(COC(=O)c1cccc(F)c1)NCCC1=CCCCC1,1,22,x,x,5,18,x
CCOc1ccc(S(=O)(=O)Nc2ccc(C(=O)NCCCN3CCOCC3)cc2)cc1,1,6,1,-1,3,-1,x
Cc1cccc(NC(=O)COC(=O)c2cc(C)oc2C)c1,-1,-2,-1,-3,1,75*,79*
COc1cccc(NC(=O)COC(=O)c2ccccc2SCC(=O)N2CCCC2)c1,-1,3,-2,0,1,82*,81*
O=C(COC(=O)c1cccc(S(=O)(=O)N2CCOCC2)c1)Nc1ncc(Cl)cc1Cl,3,8,6,x,-3,35*,24
COc1ccccc1C1=NOC(C)(c2sc(-c3ccccc3)nc2C)C1 (stereo not given),0,5,-2,0,1,4,x

# Source: PubChem BioAssay (The Scripps Research Institute Molecular Screening Center)
